# This is a sample that favours compounds with a hit; in the whole collection about 19% have one here.
# Giardia killer – kills Giardia lamblia | Giardia lamblia trophozoite viability | 0.15% of 340,000 active | activity change, % at 7.66 µM, hits read low | AID 540267; in the data active means activity change below about -80%; inconclusive means between about -30% and that limit;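 further: parasites exposed to compound for two days anaerobically before the ATP read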
#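 Giardia lamblia trophozoites (100 cells/well) were incubated with compounds for 48 h at 37 deg C under anaerobic conditions. Viability was read as ATP content by one-step luminescence after 15-30 min at room temperature.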
# DT40 TDP1 no CPT – qHTS for Inhibitors of human tyrosyl-DNA phosphodiesterase 1 (TDP1): qHTS in cells in absence of CPT; DT40 Tdp1-/- hTDP1 cells, no CPT, ATP luminescence, 48 h; Potency, µM (highest dose often 46.2 µM), hits mostly inhibitors; 15% of 420,000 active; AID 686978, 2013; further: nearly all actives have a fitted effect of over 55% in size
#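 Growth kinetics read by CellTiter-Glo luminescence after ≥48 hr at 37 °C. Cells: DT40 Tdp1-/- stably carrying human TDP1, 400 per well, compound exposure in the absence of CPT (DMSO vehicle).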
# ELG1 DNA repair – ELG1-dependent DNA repair inhibition; HEK293T ELG1-luciferase reporter, luminescence, 16 h; DNA damage induced by 5-fluorouridine; Potency, µM (titrated, usually from 46.1 µM), most hits filed as inhibitors; 2.3% of 330,000 active; further: nearly all actives have a fitted effect of over 55% in size
#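 Step one: seed 2,000 cells per well. Step two: pin-transfer compound or DMSO alongside 5-fluorouridine. Step three: incubate 16 hr, 37 °C, 5% CO2. Step four: add ONE-Glo, wait 30 min, read luminescence.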
# TDP1 block – blocks human tyrosyl-DNA phosphodiesterase 1; Q9NUW8; recombinant TDP1, AlphaScreen DNA substrate cleavage; Potency, µM (highest dose often 130 µM), most hits filed as inhibitors; 0.28% of 350,000 active; AID 485290; further: nearly all actives have a fitted effect of over 40% in size
# Target sequence (Q9NUW8 whole entry, looked up): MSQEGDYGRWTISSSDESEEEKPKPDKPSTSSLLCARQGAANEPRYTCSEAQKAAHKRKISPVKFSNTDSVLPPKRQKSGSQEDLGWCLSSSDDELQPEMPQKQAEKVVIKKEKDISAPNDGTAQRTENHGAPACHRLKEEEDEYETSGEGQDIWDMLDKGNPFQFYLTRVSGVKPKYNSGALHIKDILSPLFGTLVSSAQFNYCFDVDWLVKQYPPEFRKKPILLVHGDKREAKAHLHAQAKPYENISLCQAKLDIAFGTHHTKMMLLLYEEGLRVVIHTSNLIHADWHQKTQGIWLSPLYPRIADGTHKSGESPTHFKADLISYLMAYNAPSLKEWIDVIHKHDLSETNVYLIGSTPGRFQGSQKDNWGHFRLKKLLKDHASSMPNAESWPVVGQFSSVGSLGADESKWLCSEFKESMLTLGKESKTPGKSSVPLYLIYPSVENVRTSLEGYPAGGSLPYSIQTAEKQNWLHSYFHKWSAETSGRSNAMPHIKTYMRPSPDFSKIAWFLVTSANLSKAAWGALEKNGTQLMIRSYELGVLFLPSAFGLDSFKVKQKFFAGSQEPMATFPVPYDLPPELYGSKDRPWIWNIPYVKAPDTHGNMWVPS
#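 Recombinant human Tdp1 (E. coli-expressed, 1 nM final) preincubated with compounds 15 min at room temperature, then 5'-biotin/3'-phosphotyrosine-FITC DNA substrate (15 nM final) added for 5 min. AlphaScreen beads (10 ug/ml final) added 10 min; cleavage lowers signal.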
# TDP1 cell CPT – DT40-hTDP1 cell growth loss with CPT | AID 686979 | Potency, µM (top dose mostly 46.2 µM), most hits filed as inhibitors | 12% of 420,000 active | chicken DT40 Tdp1-/-;hTDP1 cells + 20 nM CPT, ATP luminescence, 48 h; further: nearly all actives have a fitted effect of over 55% in size
#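 Cell growth measured by CellTiter-Glo luminescence after a minimum 48 h, 37 C compound exposure with 20 nM CPT in Tdp1-knockout DT40 cells stably expressing hTDP1, seeded 400/well; qHTS titration format.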
# IL1B secr inh – inhibitors of inflammasome signaling (IL-1 beta secretion); THP-1 LPS/ATP IL-1B secretion, AlphaLISA, 16 h; hits give low values; activity change, % at 57.5 µM; 4.7% of 360,000 active; AID 743279; in the data active means activity change below about -50%; inconclusive means mostly about -30% to -49%
#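 THP-1 cells pretreated 1 hr with compounds (up to 57.5 uM final), then stimulated with LPS (250 ng/mL final) plus ATP (1.25 mM final); secreted IL-1B measured by AlphaLISA after 16 hr, decreased signal indicating inhibition.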
# Numbers stand for hits; . = inactive; ? = inconclusive; / = not tested or not shown; [ ] = remark or other dose. Unless noted, the call rests on the fitted dose curve; in most records, active means well fitted curve in the direction sought with a large enough effect; inconclusive means small, poorly fitted or top-dose-only effect, or another doubt; inactive means no such curve, though single readings can be large; an effect the other way counts as inactive or inconclusive.
SMILES,Giardia killer,DT40 TDP1 no CPT,ELG1 DNA repair,TDP1 block,TDP1 cell CPT,IL1B secr inh
CSc1nc2sc3c(c2c(=O)n1-c1ccc(C)cc1)CCCC3,/,8.2µM,/,.[12.3 µM],?,/
CC(=O)C1=C(C)NC(=O)CC1c1ccccc1Cl (centres undefined),.,.,.,.,.,.
CCN1C(Br)=CCc2ccccc21,/,.,/,/,.,/
CCc1cc(C(=O)N2CCCc3ccccc32)sc1C,.,.,/,/,?,.
c1ccc(N2CCCCC2)c(Nc2nc3ccccc3n3cnnc23)c1,.,21µM,?,/,?,.
Cn1cc(C(=O)c2cccc(Cl)c2)cc1C#N,.,.,.,.,.,.
FC(F)(F)c1ccccc1Cc1c(C2CCCCC2)nc2ccc(Br)cn12,/,?,/,/,?,.
NC(=O)c1cnn2c(-c3ccc(Cl)cc3Cl)ccnc12,.,.,.,/,.,.
O=C(NC1CCCc2ccccc21)C1CCN(S(=O)(=O)N2CCCCCC2)CC1 (centres undefined),.,18.4µM,?,.,13µM,.
CCN(CC(=O)Nc1c(F)cccc1F)C(=O)CCCOc1ccccc1,.,.,/,/,?,.
COc1ccc(Cn2c(CCC(=O)NCc3ccc(Cl)cc3)nc3cccnc32)cc1,/,?,/,.,.,/
CCCOc1ccc(-c2cc3onc(-c4ccccc4)c3c(=O)n2C)cc1,.,18.4µM,?,.,25.9µM,.
CCOc1ccc(-c2c(C#N)c(N)nc3c2c(=O)n(C)c(=O)n3C)cc1OC,.,.,.,.,.,.
CCCCOc1ccccc1NC(=O)Cn1c(-c2cncs2)nc2ccccc21,/,?,/,.,23.1µM,/
C=CCn1c(SCC(=O)N2CCN(C(=O)OCC)CC2)nc2c([nH]c3ccccc32)c1=O,/,16µM,/,/,?,.
Cc1ccc2c(c1)N(C(=O)CCC(=O)NC1CCCCCC1)CC(C)O2 (centres undefined),.,?,.,/,?,.
COc1cc(C(=O)Nc2nc3ccc(S(=O)(=O)N4CCOCC4)cc3s2)cc(OC)c1OC,.,.,.,.,?,.
N#C/C(=C(/O)c1ccc([N+](=O)[O-])o1)c1nc2ccccc2[nH]1,-92,18µM,?,.,12µM,.
CN(C)c1ncc2nc(-c3cc(F)cc(F)c3)c(=O)n(C[C@H]3CCCO3)c2n1,/,.,/,/,.,/
Cc1cc(Br)cc2c(C(=O)NCC3CCCO3)cc(-c3ccccc3)nc12 (centres undefined),.,?,?,.,?,.
CC(C)NC(=O)c1ccccc1NC(=O)C(C)Oc1ccccc1 (centres undefined),.,.,.,.,.,.
COc1ccc(C2=NO[C@@](CC(=O)O)(C(=O)Nc3ccc4c(c3)OCCO4)C2)cc1,.,.,.,/,.,.
CC(=O)N(Cc1cccs1)Cc1cc2ccc(C)c(C)c2nc1Cl,.,20.6µM,11.6µM,.,18.4µM,.
c1ccc(-c2ccc(C3=Nn4c(nnc4-c4cccs4)SC3)cc2)cc1,.,?,?,.,?,.
Cn1nc(-c2ccc(Cl)cc2)c2cc(C(=O)N3CCN(c4ccccn4)CC3)sc21,.,5.8µM,?,.,5.8µM,.
COc1ccc(-n2cc(-c3ccccc3)c3c(N4CC(C)OC(C)C4)ncnc32)cc1 (centres undefined),.,12µM,?,.,?,.
COc1cccc(N2C(=NC(=O)CCc3ccccc3)SC3CS(=O)(=O)CC32)c1 (centres undefined),.,.,?,.,.,.
O=C(Nc1nc(-c2ccncc2)cs1)c1ccco1,.,11µM,?,.,?,.

# Screening results from PubChem BioAssay.
